# Source: PubChem BioAssay
# The list is not random: actives were taken first. Their share in the collection is about 20%.
# Pf growth 48h = inhibits P. falciparum growth in the first generation, 48 h; P. falciparum luciferase growth in erythrocytes, 48 h; Potency, µM (titrated, usually from 28.7 µM), for inactives: top-dose activity change, negative = inhibition, actives largely listed as inhibitors; hit rate 5.9% among 310,000; further: potency means the concentration at half of the fitted maximal effect; on the % scale 0 is the no-effect control and ±100 the full control effect
#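 Parasite viability was followed by luminescence of a genomically integrated firefly luciferase. Cultures held 0.1% parasitemia at 2% hematocrit (final), incubated under 5% CO2 at 37 C.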
# Shiga inhibitor = inhibitors of Shiga toxin in Vero cells; Vero cells, Shiga toxin protein synthesis inhibition reporter; inhibition, % at 38.7 µM; hit rate 9.2% among 290,000; in the data active means inhibition mostly above about 28%, no sharp cut-off; inactive means mostly below about 43%; further: 0% is about no effect
# Pf growth 96h = P. falciparum growth inhibition at 96 hours | P. falciparum luciferase reporter growth, 96 h | Potency, µM (titrated, usually from 28.7 µM), for inactives: at the top dose activity change, negative = inhibition, most hits filed as inhibitors | hit rate 6.9% among 320,000; further: potency means the concentration at half of the fitted maximal effect; on the % scale 0 is the no-effect control and ±100 the full control effect
#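 Two-generation exposure (96 h) targets delayed-death phenotype. Reporter parasites carrying integrated firefly luciferase, in red cells at 2% hematocrit and 0.05% parasitemia final, kept at 37 C, 5% CO2; luminescence loss indicates inhibition.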
# HCMV antiviral = human cytomegalovirus inhibition. activity change, negative = inhibition, % at 57.5 µM. AID 1259415. hit rate 4.5% among 410,000. HFF cells, HCMV-luciferase reporter, 72 h; hits give low values; in the data active means activity change below about -60%; inconclusive means no clear call, values can overlap the other calls; inactive means above about -39%; further: on the % scale 0 is the no-effect control and ±100 the full control effect
#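 Luciferase read-out from HCMV-luciferase-infected HFFs (MOI 1 PFU/cell) 72 h post infection at 37C; compounds added after 16 h cell attachment; activity normalized between buffer-only basal and Salinomycin (10uM) inhibitor controls.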
# Cycloheximide cs = counter-screen for Shiga toxin inhibitors: cycloheximide protein synthesis inhibition. hit rate 12% among 300,000. max response, %. cell reporter, cycloheximide protein synthesis inhibition counterscreen; in the data active means max response mostly above about 13%, no sharp cut-off; inactive means mostly below about 14%; further: read at 38.3 µM for the half of the compounds with a filed dose; 0% is about no effect
# * = called active by the depositor; ? = inconclusive; . = not tested or not shown; + = active, no number; [ ] = dose if it differs, or a comment. Unless noted, the call rests on the fitted dose curve; in most records, active means well fitted inhibition curve with a large enough effect; inconclusive means small, poorly fitted or top-dose-only effect, or another doubt; inactive means no such curve, though single readings can be large or run the other way.
SMILES,Pf growth 48h,Shiga inhibitor,Pf growth 96h,HCMV antiviral,Cycloheximide cs
CCc1c(C)sc(NC(=O)c2cc(CC(C)C)on2)c1C#N,.,-14.3,13.1µM*,-8.6,-2.0
Cc1ccccc1-c1cc(C(=O)N/N=C/c2cccnc2)c2ccccc2n1,10.4µM*,-12.5,-15.1%,-27.9,3.0
CC(=O)Nc1ccccc1C(=O)C(=O)Nc1cccc(C(=O)N2CCC3(CC2)OCCO3)c1,7.7%,-12.3,1.85µM*,175.0,-1.2
CC1CCN(S(=O)(=O)c2ccc(C(=O)Nc3ccccc3-c3nc4ccccc4[nH]3)cc2)CC1,4.15µM*,-6.8,7.38µM*,0.9,-7.2
O=C(Nc1ccccc1C(F)(F)F)C1CCN(S(=O)(=O)c2ccccc2)CC1,.,.,.,-8.2,.
Cc1ccc(C(=O)N2CCCC(N3CCN(c4ccccc4F)CC3)C2)s1 (centres undefined),-19.3%,-12.2,-13.9%,-33.5,12.9
COc1ccc(C2CC(=O)C3=C(C2)NC(C)=C(C#N)C3c2ccc(N(C)C)cc2)cc1 (centres undefined),6.57µM*,-8.2,10.2%,2.5,17.7
CC(C)[C@@H]1Cc2[nH]c(=O)[nH]c(=O)c2[C@H](c2ccc(F)cc2)O1,.,.,.,8.8,.
CCC(Cc1ccccc1)NC(=O)C1CCN(S(=O)(=O)c2ccc3c(c2)CC(C)N3C(C)=O)CC1 (centres undefined),?,0.9,?,?,-0.7
Cc1ccc(S(=O)(=O)N(C)c2ccc(C(=O)Nc3ccc(C)cn3)cc2)cc1,11.7µM*,.,?,-37.0,.
N#Cc1c(NC(=O)CCCC(=O)O)sc2c1CCCCC2,80.8%,111.8*,25.0%,-7.6,34.4*
CCC(Sc1ccccn1)C(=O)Nc1cccc([N+](=O)[O-])c1 (centres undefined),-2.6%,-2.6,1.4%,-11.3,9.5
O=C(NCCc1c[nH]c2ccccc12)c1ccccc1,13.1%,93.6*,97.0%,66.3,38.8*
Clc1ccc(-c2nnn3c2nc(NC2CCCCC2)c2ccccc23)cc1,.,.,.,13.7,.
CC1(C2CC2)NC(=O)N(CC(=O)Nc2ccccc2F)C1=O (centres undefined),-7.7%,.,6.5%,-9.4,.
Cc1ccccc1C(=O)c1cccn1CC(=O)NCCCN1CCCCC1,10.2%,-4.7,1.6%,-11.2,-5.2
COc1ccc(Cl)cc1NC(=O)Cn1c(=O)n(CCC(=O)NCc2ccc3c(c2)OCO3)c(=O)c2ccccc21,.,.,.,-63.7*,.
CCCN(CC(=O)Nc1ccccc1OC)C(=O)c1ccc2c(c1)NC(=O)C(C)S2 (centres undefined),10.4µM*,.,?,-16.4,.
Cc1nn(-c2nc3ccccc3[nH]2)c(=O)c2ccccc12,-56.4%,-21.2,-43.4%,-90.5*,-7.2
O=C(NCCc1ccccc1)C1CCCN1S(=O)(=O)c1cccc2nsnc12 (centres undefined),-13.2%,8.4,14.7%,-3.8,-1.4
CCOc1ccc(-n2nc3ccc(NC(=O)COc4ccccc4C)cc3n2)cc1,.,.,.,-12.0,.
OC[C@H]1OC(O)[C@H](O)[C@@H](O)[C@H]1O (some centres undefined),1.0%,-11.7,6.4%,-61.3*,-8.5
C=CCOC(=O)C1=C(C)NC(=O)NC1c1ccc2c(c1)OCO2 (centres undefined),-24.9%,-9.4,?,3.6,-3.2
COc1ccc(Cl)cc1NC(=O)Cn1ncc2c3ccccc3n(C)c2c1=O,.,.,.,2.3,.
COc1cccc(CN2CCN(Cc3cc4ccccc4o3)CC2CCO)c1 (centres undefined),-13.9%,.,-23.8%,28.2,7.3
SMILES,Pf growth 48h,Shiga inhibitor,Pf growth 96h,HCMV antiviral,Cycloheximide cs
COC(=O)c1sccc1NC(=O)c1cc(-c2cccc(C)c2)nc2ccccc12,9.28µM*,-10.3,-95.7%,-17.9,6.9
CCN(CC)S(=O)(=O)c1cccc(NC(=O)CN2C(=O)NC3(CCOc4ccccc43)C2=O)c1 (centres undefined),-12.3%,.,?,-2.7,.
Cc1ccc(Nc2nc3ccccc3n3nnnc23)cc1,28.0%,71.5*,-23.7%,0.0,25.6*
CCOC(=O)c1ccc(NC(=O)c2c(NCc3ccc(OC)c(OC)c3OC)sc3c2CCC(C)C3)cc1 (centres undefined),.,.,.,-0.8,.
CC(=O)N1c2ccccc2N(Cc2ccc(C)cc2C)C(=O)C1(C)C,.,-19.4,1.65µM*,5.1,-4.6
Cc1ccnc(NC(=O)CCC2COc3ccccc3O2)c1 (centres undefined),23.7%,17.3,.,-6.4,13.0*
CCOc1ccc(NC(=O)c2ccc(NC(=S)NC3CCCCC3)cc2)cc1,?,35.6,?,-23.1,23.7*
O=C(O)c1sccc1OCc1ccccc1,3.6%,7.2,13.2%,?,-3.6
O=C(COc1ccccc1)N1CCN(S(=O)(=O)c2ccc(Cl)cc2)CC1,.,-2.3,?,-10.1,-4.6
